Each structure is given as a SMILES string. Unmarked numbers belong to inactive results. Active and inactive are the calls of the source.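 Rule for the calls: active = inhibition of the reporter signal at or above 50%; inactive = inhibition below 50%.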

Broadly, the inhibition is the drop in the measured response relative to a control, in per cent.

This assay is described as follows: inhibitors of poly I:C-induced TLR3 signaling, primary screen, cell-based, poly I:C stimulus, luciferase, 10K MLSCN set (AID 602277). As to conditions: HEK293-TLR3 RL24 IRF3 luciferase reporter, at 10 µM, stronger effect = higher value.
Take `Cn1c(Cc2ccccc2)nnc1SCC(=O)N1CCOCC1`: the inhibition was 13.5%.

As for `CCOC(=O)N1CCN(C(=O)c2c(-c3ccccc3)noc2C)CC1`, the inhibition was 31.9%.

Regarding `Cc1csc(NC(=O)CCCSc2nc3ccccc3s2)n1`, the inhibition is 26.7%.

Take `COc1ccc(-c2nc(C#N)c(N3CCOCC3)o2)cc1OC`: the inhibition is -1.53%.

Consider `COCCn1nnnc1CN1CCC(Cc2ccccc2)CC1`, for which the inhibition is 13.6%.

Take `c1cc2c(cc1Cn1cnnn1)OCO2`: the inhibition was 22.4%.

Regarding `O=C(OCCN1C(=O)c2ccccc2C1=O)c1ccc(S(=O)(=O)N2CCCCCC2)cc1`, the inhibition was 12.1%.

On to `CCCN(Cc1cc2cc(C)ccc2[nH]c1=O)C(=O)c1cccc(OC)c1`, for which the inhibition was 10.9%.

As for `c1ccn2c(SCc3ccc4c(c3)OCCO4)nnc2c1`, the inhibition was -95%.

For `Cc1ccc(-n2c(Cn3cnc4ccccc43)nnc2SCC(=O)O)cc1`, the inhibition is 21.8%.

With `CSc1ccc(S(=O)(=O)Nc2cccc(F)c2)cc1`, the inhibition was 26.6%.

For `Cc1cc(NC(=O)CCCN2C(=O)c3cccnc3C2=O)no1`, the inhibition was 13.4%.

On to `C=CCn1c(SCC(=O)NCC2CCCO2)nc2scc(-c3ccco3)c2c1=O` (stereo not given), for which the inhibition was 13.5%.

As to `CCOC(=O)N1CCC(NC(=O)CCN2C(=O)COc3ccccc32)CC1`, the inhibition was 17.2%.

Consider `Cc1cccc(Nc2nc(N)nc(CN3CCC(C(N)=O)CC3)n2)c1C`, for which the inhibition is -60.3%.

Consider `CC(NS(=O)(=O)c1ccc(F)cc1)C(c1cccs1)N1CCN(C)CC1` (stereo not given), for which the inhibition was 33%.

In the case of `COC(=O)c1cccc(NC(=O)Cc2coc3cc(OC)ccc23)c1`, the inhibition was -15.2%.

As for `C[C@@H]1C[C@H](O)c2cc(Cl)ccc2N1`, the inhibition was 27.1%.

As to `Cc1cccc(C)c1OCc1nnc(SCC(=O)Nc2ccccc2F)o1`, the inhibition is 25.4%.

For `COc1cc2c(=O)nc3n(c2cc1OC)C(c1ccccc1)N=C(N)N3` (stereo not given), the inhibition is 23.9%.

`CC(=O)N1CCN(S(=O)(=O)c2cccc(C(=O)Nc3ccc4c(c3)CCC4)c2)CC1`: the inhibition is 1.5%.

Consider `Cn1c(=O)c(=O)n(C)c2cc(S(=O)(=O)N3CCCCC3)ccc21`, for which the inhibition is 14.6%.

Consider `O=C(COC(=O)C12CC3CC(CC(O)(C3)C1)C2)N1CCN(S(=O)(=O)c2ccc(Cl)cc2)CC1`, for which the inhibition was 18%.

With `O=S(=O)(c1ccc(S(=O)(=O)N2CCN3CCCC3C2)cc1)N1CCCC1` (stereo not given), the inhibition is 28.2%.

Regarding `CC(C)CC1NC(=O)N(CC(=O)N2CCN(S(=O)(=O)c3ccc(Cl)cc3)CC2)C1=O` (stereo not given), the inhibition was -5.28%.

`CCN(C1CCCCC1)S(=O)(=O)c1ccc(S(=O)(=O)N2CCN(CCC#N)CC2)cc1`: the inhibition is 52% (active).

As for `C=CCOc1nc2c(c(=O)n(C)c(=O)n2C)n1C`, the inhibition is 34.1%.

On to `Cn1nnnc1SCC(=O)N1CCN(c2cccc(Cl)c2)CC1`, for which the inhibition is 11.3%.

With `Cn1c(=O)[nH]c(=O)c2c1ncn2CCN1CCOCC1`, the inhibition is 16.4%.

In the case of `Cc1cnn(Cc2ccccc2)c1N`, the inhibition is 21.3%.

As to `CCOc1ccc(-c2nc(C#N)c(NCc3ccc4c(c3)OCO4)o2)cc1`, the inhibition was -18.3%.

Take `N[C@@H](Cc1ccccc1)c1nnc2sc(SCc3ccccc3)nn12`: the inhibition was 98.1% (active).

In the case of `CCOC(=O)c1cc2sc(C)cc2n1C(C)C(=O)OCC` (stereo not given), the inhibition is 20.3%.

In the case of `CCn1nnc(NC(=O)c2ccccc2Br)n1`, the inhibition was -39.6%.

With `CCOc1cc(-c2nc3ccccn3c2NCC2CCCO2)ccc1O` (stereo not given), the inhibition is -3.91%.

For the compound `Cc1ccc(O)c(-c2cc3ccccc3[nH]2)c1`, the inhibition was -87.3%.

For `CC(=O)c1c(C)[nH]c(C(=O)N2CCN(C(=O)c3ccco3)CC2)c1C`, the inhibition is 10.9%.

Consider `O=S(=O)(c1ccc(Oc2ccc(-c3nnco3)cc2)nc1)N1CCC(Cc2ccccc2)CC1`, for which the inhibition was 5.84%.

On to `O=C(Nc1ccccc1N1CCN(c2ccc(F)cc2)CC1)c1ccccc1`, for which the inhibition was 21.1%.

Turning to `Cc1cc(C)n2cc(CSc3nnnn3C)nc2n1`, the inhibition is 19.7%.

These data come from PubChem BioAssay.
